Screening data (PubChem BioAssay)
S1P4 ag: agonists of human S1P4 receptor; activation, % at 4.98 µM; actives 0.35% (n = 220,000); S1P4-expressing cell line, agonist reporter assay; O95977; in the data active means activation above about 11%
Target sequence (O95977 whole entry, looked up): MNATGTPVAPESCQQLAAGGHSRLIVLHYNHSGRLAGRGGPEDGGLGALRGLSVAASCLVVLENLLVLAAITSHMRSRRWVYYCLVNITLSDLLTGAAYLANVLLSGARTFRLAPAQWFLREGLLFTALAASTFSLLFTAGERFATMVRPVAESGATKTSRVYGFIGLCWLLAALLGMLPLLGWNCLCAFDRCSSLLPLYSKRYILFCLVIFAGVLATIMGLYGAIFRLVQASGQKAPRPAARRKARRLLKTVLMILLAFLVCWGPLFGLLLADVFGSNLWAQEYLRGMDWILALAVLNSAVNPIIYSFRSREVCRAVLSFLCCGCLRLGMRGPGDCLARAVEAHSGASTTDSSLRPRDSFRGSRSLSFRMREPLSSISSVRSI
GALR2 blocker: antagonists of human galanin receptor 2 (GALR2) | O43603 | actives 0.39% (n = 140,000) | AID 828 | GALR2-expressing cells, antagonist mode | inhibition, % at 4 µM;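 further: cells stimulated with galanin 1-16 at roughly its EC80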
GALR2 ag: activates the human galanin receptor 2; O43603; GALR2-expressing cells, agonist activation read-out; activation, % (test concentration not listed); actives 0.48% (n = 140,000); in the data active means activation above about 5%, passing the limit was not always enough
S1P4 antag: antagonists of human S1P4 receptor | O95977 | S1P4-expressing cells, antagonist mode, reporter read-out | inhibition, % at 4.98 µM | actives 0.26% (n = 220,000) | AID 1510; in the data active means inhibition above about 29%
S1P3 antagonist: blocks the human S1P3 receptor | Q99500 | CHO S1P3 NFAT-BLA reporter, FRET fluorescence, antagonist mode | inhibition, % at 4.98 µM | actives 0.27% (n = 170,000) | AID 485;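 active means inhibition above the plate cutoff, the mean inhibition of test wells on that plate plus 3 SD, cut at about 28% in these data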;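 further: cells challenged with S1P at its EC80 of 0.8 µM; blue over green emission ratio from cleaved BLA substrate after 4 h stimulation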
Target sequence (Q99500 whole entry, looked up): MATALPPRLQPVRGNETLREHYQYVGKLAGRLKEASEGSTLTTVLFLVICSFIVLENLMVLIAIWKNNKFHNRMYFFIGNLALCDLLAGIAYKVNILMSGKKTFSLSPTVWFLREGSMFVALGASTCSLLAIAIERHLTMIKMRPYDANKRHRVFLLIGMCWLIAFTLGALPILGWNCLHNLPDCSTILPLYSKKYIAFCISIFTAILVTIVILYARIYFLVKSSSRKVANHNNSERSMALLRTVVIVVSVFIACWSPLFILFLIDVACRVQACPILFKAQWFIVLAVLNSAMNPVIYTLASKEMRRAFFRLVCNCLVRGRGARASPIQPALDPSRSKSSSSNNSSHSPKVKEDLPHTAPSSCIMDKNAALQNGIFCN
GALR2 blk conf: confirmation of human galanin receptor 2 (GALR2) antagonists. shares compounds with GALR2 blocker. GALR2-expressing cells, antagonist mode, inhibition. inhibition, % at 4 µM. actives 60% (n = 480);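 further: cells stimulated with galanin at about its EC80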
BLA inh counter: counter-screen for GALR2 antagonists: beta-lactamase reporter inhibitors; shares compounds with GALR2 blocker; CHO NFAT-BLA reporter, beta-lactamase FRET, thapsigargin-stimulated; inhibition, % at 4.2 µM; actives 36% (n = 480);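 active means inhibition above the mean inhibition across tested compounds plus 3 SD, cut at about 27% in these data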
Of the large screens only hits and unclear results are named; the others gave an inactive call (follow-up assays come after a bar, where shown). Hits are enriched below; roughly 1.3% of the tested compounds scored in any of these assays. Unless noted, no stated cut-off is given here; in the data, active means inhibition above about 27%; inactive means the rest.

Cc1ccc(S(=O)(=O)N[C@H](C(=O)Oc2ccc3c(C(F)(F)F)cc(=O)oc3c2)c2ccccc2)cc1	GALR2 blocker 43.9, S1P4 antag 41.3 (no result: S1P3 antagonist) | GALR2 blk conf inactive | BLA inh counter 36.1
Cc1cc(/C=N/n2cnnc2)c(C)n1-c1ccc(OCc2ccc(Cl)cc2Cl)cc1	GALR2 blocker 28.6 (no result: S1P3 antagonist) | GALR2 blk conf 44.6 | BLA inh counter inactive
CC(=O)N1CCc2cc(N=NC3=C(O)CCCC3=O)ccc21	none (no result: GALR2 blocker, GALR2 ag)
c1ccc(CN2CCN(c3ncnc4c3[nH]c3ccccc34)CC2)cc1	GALR2 blocker 35.7 (no result: S1P3 antagonist) | GALR2 blk conf 39.7 | BLA inh counter inactive
Cc1ccc(N=Cc2sc(O)c3ccccc23)cc1	GALR2 blocker 27.8 (no result: S1P3 antagonist) | GALR2 blk conf 32.4 | BLA inh counter 31.5
COc1ccc(C(=O)N(c2ccccc2)C2C=CS(=O)(=O)C2)cc1 (stereo not drawn)	GALR2 blocker 30.1 | GALR2 blk conf inactive | BLA inh counter inactive
S=C(Nc1cccc(Cl)c1)Nc1cccc2cnccc12	GALR2 blocker 30.0 | GALR2 blk conf inactive | BLA inh counter inactive
Cc1ccc(N=Cc2sc(O)c3ccccc23)c(C)c1	none (no result: S1P3 antagonist)
Cc1ccc(S(=O)(=O)N(C)Cc2nc(-c3ccccn3)no2)cc1	none
CCc1cc(C)cc(OCCNC(=O)c2ncn[nH]2)c1	none
CC1c2ccsc2CCN1C(=O)NC(=O)c1ccc(Cl)cc1 (stereo not drawn)	none (no result: GALR2 blocker, GALR2 ag)
Oc1ccccc1N=Nc1nc(-c2ccccc2)c(-c2ccccc2)[nH]1	GALR2 blocker 29.1 (no result: S1P3 antagonist) | GALR2 blk conf 33.5 | BLA inh counter inactive
COc1ccc(/C=C(/C(=O)c2cccs2)N2C=CC=CC2=C(C#N)C#N)cc1	GALR2 blocker 37.7 | GALR2 blk conf 66.4 | BLA inh counter 55.3
COc1ccc(CNC(=O)Cc2nn(C)c(=O)c3ccccc23)cc1	GALR2 blocker 36.0 (no result: S1P3 antagonist) | GALR2 blk conf inactive | BLA inh counter inactive
Cc1ccc2[nH]c3c(N4CCCCCC4)ncnc3c2c1	GALR2 blocker 37.8 (no result: S1P3 antagonist) | GALR2 blk conf 41.5 | BLA inh counter inactive
COc1ccc(-c2noc(CCC(=O)Nc3ccc4c(c3)OCCO4)n2)cc1	GALR2 blocker 28.4 (no result: S1P3 antagonist) | GALR2 blk conf inactive | BLA inh counter inactive
CC(NC(=O)Nc1nnc(C(F)(F)F)s1)(C(F)(F)F)C(F)(F)F	GALR2 blocker 38.1 (no result: S1P3 antagonist) | GALR2 blk conf inactive | BLA inh counter inactive
Cc1cnc(NC(=O)c2nn(C)cc2[N+](=O)[O-])s1	none (no result: GALR2 blocker, GALR2 ag)
COc1ccccc1N=Nc1nc(-c2ccccc2)c(-c2ccccc2)[nH]1	none
CCCCN(C)CCn1c(=S)[nH]c2ncccc2c1=O	GALR2 blocker 32.5 (no result: S1P3 antagonist) | GALR2 blk conf inactive | BLA inh counter inactive
CCN(CC)S(=O)(=O)c1cccc(C(=O)OCC(=O)c2ccc3c(c2)OCCO3)c1	none
CCN(CC)c1ccc2cc(-c3nc4ccccc4[nH]3)c(=O)oc2c1	none
COc1cccc(COc2cc3ccccc3nc2C)c1	GALR2 blocker 39.8 (no result: S1P3 antagonist) | GALR2 blk conf 36.7 | BLA inh counter inactive
O=C(Nc1nncs1)c1ccc(S(=O)(=O)c2ccccc2)cc1	none (no result: S1P3 antagonist)
NC(=O)NC(Cc1ccccc1)C(=O)NCC1(N2CCCCC2)CCCCC1 (stereo not drawn)	none
Nc1nonc1C(=O)NCCNCc1cc(Br)ccc1OCc1ccccc1F	GALR2 blocker 31.5 | GALR2 blk conf 33.0 | BLA inh counter 52.4
CC(=O)Nc1nc2n(n1)C(c1ccc(F)cc1)C=C(c1ccccc1)N2 (stereo not drawn)	GALR2 blocker 30.9 | GALR2 blk conf 28.0 | BLA inh counter 45.5
O=C(CSc1nnc(-c2cccs2)o1)NCc1ccco1	none (no result: GALR2 blocker, GALR2 ag)
COC(=O)c1ccccc1NC(=O)N1CCN(S(C)(=O)=O)CC1	none (no result: GALR2 blocker, GALR2 ag)
CC1CC(C)(C)Nc2ccc(OC(=O)c3ccco3)cc21 (stereo not drawn)	none
O=C1CCN(C(=O)c2cccs2)c2ccccc21	none
CC(=O)c1c(C)[nH]c(C(=O)COC(=O)c2cc(S(=O)(=O)N(C)c3ccccc3)ccc2Cl)c1C	GALR2 blocker 28.0 | GALR2 blk conf inactive | BLA inh counter inactive
O=C(/C=C/c1ccccc1[N+](=O)[O-])N1CCN(c2ccc(F)cc2)CC1	none (no result: GALR2 blocker, GALR2 ag)
O=C(CNC1CCCCC1)NN=C(c1ccccc1)c1ccccc1	none (no result: GALR2 blocker, GALR2 ag)
COc1cccc(/C=N/NC(=O)c2cc(-c3cccn3C)n[nH]2)c1O	GALR2 blocker 28.2 | GALR2 blk conf 26.9 | BLA inh counter inactive
O=C(Nc1nc(-c2ccccc2)ns1)c1cccs1	GALR2 blocker 35.5 | GALR2 blk conf inactive | BLA inh counter inactive
O=C(CSc1ccc2nnc(CCNS(=O)(=O)c3ccccc3)n2n1)Nc1nc2ccccc2s1	none
COc1cc2nc(/C=C/c3ccc(N(C)C)cc3)sc2cc1SC	GALR2 blocker 51.6, GALR2 ag 5.2, S1P3 antagonist 54.9 | GALR2 blk conf 60.4 | BLA inh counter 67.3
CCN(CC)c1ccc(C(=O)N/N=C(\C)c2ccc(O)cc2)cc1	GALR2 blocker 30.3 | GALR2 blk conf inactive | BLA inh counter inactive
COC(=O)C(=C/C(C)=C/c1cccs1)C(=O)OC	none (no result: GALR2 blocker, GALR2 ag)
CC(=O)C1=C(c2ccc(Br)cc2)C(=O)c2ccccc2C1=O	GALR2 blocker 35.4 | GALR2 blk conf inactive | BLA inh counter inactive
CC(C)(C)CC(=O)Nc1nnc(C(F)(F)F)s1	none (no result: S1P3 antagonist)
COc1cc(NS(=O)(=O)c2ccc(Nc3nc(-c4ccccc4)cs3)cc2)nc(OC)n1	none
COc1ccc2c(c1)[nH]c1c(N3CCN(Cc4ccc5c(c4)OCO5)CC3)ncnc12	GALR2 blocker 37.5 (no result: S1P3 antagonist) | GALR2 blk conf 43.8 | BLA inh counter inactive
CCOC(=O)COc1ccc2nsnc2c1	none
Cc1ncc([N+](=O)[O-])n1Cc1cccc(F)c1	none (no result: GALR2 blocker, GALR2 ag)
C=CCn1c(NS(=O)(=O)c2ccccc2)c(S(=O)(=O)c2ccc(C)cc2)c2nc3ccccc3nc21	none
COc1ccc(CCNCC(=O)N2C(C)CCCC2C)cc1OC (stereo not drawn)	none (no result: GALR2 blocker, GALR2 ag)
CCNc1nc(SCCOc2ccc(Cl)cc2Cl)nc(N(C)C)n1	none (no result: GALR2 blocker, GALR2 ag)
Cc1ccc(C(=O)N/C(=C/c2cccs2)C(=O)NCc2ccco2)cc1	GALR2 blocker 27.0 | GALR2 blk conf inactive | BLA inh counter inactive
Cc1c(NC2=CC(=O)CC(C)(C)C2)c(=O)n(-c2ccccc2)n1C	none (no result: GALR2 blocker, GALR2 ag)
CCCOc1ncnc2c1[nH]c1ccccc12	GALR2 blocker 28.7 (no result: S1P3 antagonist) | GALR2 blk conf 27.7 | BLA inh counter inactive
O=C1C=C(Nc2ccccc2O)c2ccccc2C1=O	GALR2 blocker 27.6 (no result: S1P3 antagonist) | GALR2 blk conf inactive | BLA inh counter 29.0
O=C(CCc1n[nH]c(=O)[nH]c1=O)Nc1cccc([N+](=O)[O-])c1	none (no result: GALR2 blocker, GALR2 ag)
CCN(Cc1ccncc1)C(=O)CSc1ccc2ccccc2c1	none (no result: GALR2 blocker, GALR2 ag)
O=C(OCCN1C(=O)c2cccc3c(N4CCOCC4)ccc(c23)C1=O)c1ccccc1Cl	GALR2 blocker 33.2 | GALR2 blk conf 33.5 | BLA inh counter 45.7
CC(C)(C)c1ccc(OCCNC(=O)c2ncn[nH]2)cc1	GALR2 blocker 30.6 (no result: S1P3 antagonist) | GALR2 blk conf inactive | BLA inh counter inactive
